Test system: CLZ3 (HCA2 human fibroblast dual HR-NHEJ reporter)
Assay: NHEJ repair efficiency (GFP+ cells) relative to control (log10 fold); higher = more non-homologous end joining
Conditions: 5 µM; doxycycline 0.5 ug/mL
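Also: compound given one day ahead of doxycycline, which switches on I-SceI endonuclease to cut the chromosomally integrated reporter and create DSBs.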

| Structure (SMILES) | NHEJ repair efficiency (log10) |
| --- | --- |
| COC(=O)C1=CO[C@@H](O[C@@H]2O[C@H](CO)[C@@H](O)[C@H](O)[C@H]2O)[C@@H]2[C@@]3(C)O[C@H]3[C@@H](O)[C@]12O [Sesamoside] | -0.0395 |
| COc1c(O)cc2oc(-c3ccccc3)cc(=O)c2c1O [Oroxylin-A] | -0.22 |
| COc1cc(O)cc(O)c1C(=O)/C=C/c1ccccc1 [Cardamonin] | 0.233 |
| C=CCc1ccc(OC)c(OC)c1 [Methyleugenol] | 0.14 |
| C[C@@]12C[C@@]3(O)O[C@@H](O1)[C@]1(COC(=O)c4ccccc4)[C@H]3C[C@@]12O[C@@H]1O[C@H](CO)[C@@H](O)[C@H](O)[C@H]1O [Paeoniflorin] | 0.122 |
| CCCCC/C=C\C/C=C\CCCCCCCC(=O)O [Linoleic Acid] | 0.0448 |
| C[C@@H](CC[C@@]1(O)O[C@H]2C[C@H]3[C@@H]4CC[C@@H]5C[C@@H](O[C@@H]6O[C@H](CO)[C@H](O)[C@H](O)[C@H]6O[C@@H]6O[C@H](CO)[C@@H](O)[C@H](O)[C@H]6O)CC[C@]5(C)[C@H]4CC[C@]3(C)[C@H]2[C@@H]1C)CO[C@@H]1O[C@H](CO)[C@@H](O)[C@H](O)[C@H]1O [Timosaponin b- II] | 0.192 |
| C[C@@H]1CC[C@@]2(OC1)O[C@H]1C[C@H]3[C@@H]4CC=C5C[C@@H](O[C@@H]6O[C@H](CO)[C@@H](O)[C@H](O[C@@H]7O[C@H](CO)[C@@H](O)[C@H](O)[C@H]7O)[C@H]6O[C@@H]6O[C@@H](C)[C@H](O)[C@@H](O)[C@H]6O)CC[C@]5(C)[C@H]4CC[C@]3(C)[C@H]1[C@@H]2C [Gracillin] | -0.154 |
| CCOC(=O)c1c(C(=O)OCC)c(O)c2ccccc2c1O [Rubidate] | 0.0573 |
| CC(C)=CC[C@H](O)/C(C)=C/CO[C@@H]1O[C@H](CO)[C@@H](O)[C@H](O)[C@H]1O [Rosiridin] | 0.096 |
| C[C@@H]1O[C@@H](O[C@H]2[C@H](OC(=O)[C@]34CCC(C)(C)C[C@H]3C3=CC[C@@H]5[C@@]6(C)C[C@H](O)[C@H](O[C@@H]7O[C@H](CO)[C@@H](O)[C@H](O[C@@H]8O[C@H](CO)[C@@H](O)[C@H](O)[C@H]8O)[C@H]7O)C(CO)(CO)[C@@H]6CC[C@@]5(C)[C@]3(C)C[C@H]4O)OC[C@H](O)[C@@H]2O)[C@H](O)[C@H](O)[C@H]1O[C@@H]1OC[C@@H](O)[C@H](O[C@@H]2OC[C@](O)(CO)[C@H]2O)[C@H]1O [Platycodin D2] | -0.00927 |
| COc1cc(C2Oc3ccc(C4Oc5cc(O)cc(O)c5C(=O)C4O)cc3OC2CO)ccc1O (centres undefined) [Iso-Silybin] | -0.138 |
| O=c1ccc2ccc(O)c(O)c2o1 [Daphnetin] | 0.0636 |
| c1cc2c(cc1O[C@H]1OC[C@H]3[C@@H]1CO[C@@H]3c1ccc3c(c1)OCO3)OCO2 [Sesamolin] | 0.101 |
| CC1CCC(C(C)C)C(O)C1 (centres undefined) [Menthol] | 0.0621 |
| C=C[C@H]1[C@H](O[C@@H]2O[C@H](CO)[C@@H](O)[C@H](O)[C@H]2O)OC=C2C(=O)OCC[C@]21O [Swertiamarin] | -0.0365 |
| CC1(C)[C@H](OC(=O)c2ccccc2)CC[C@]2(C)C3=C([C@@H](O)C[C@@H]12)[C@@]1(C)CC[C@@]2(C)CC[C@@](C)(COC(=O)c4ccccc4)C[C@H]2[C@]1(C)CC3 [3,29-Dibenzoyl Rarounitriol] | -0.00463 |
| C[C@@H]1CC[C@]2(C(=O)O[C@@H]3O[C@H](CO)[C@@H](O)[C@H](O)[C@H]3O)CC[C@]3(C)C(=CC[C@@H]4[C@@]5(C)CC[C@H](O)[C@@](C)(CO)[C@@H]5CC[C@]43C)[C@@H]2[C@]1(C)O [Pedunculoside] | 0.0473 |
| C=C1CCC[C@]2(C)C[C@]3(O)OC(=O)C(C)=C3C[C@@H]12 [Atractylenolide Ⅲ] | 0.0709 |
| COc1c(O)cc2c(c1O)C(=O)c1c(cc(C)c(O)c1OC)C2=O [Aurantio-obtusin] | 0.137 |

| Structure (SMILES) | NHEJ repair efficiency (log10) |
| --- | --- |
| C=C[C@@H]1CNC(=S)O1 [Epigoitrin] | 0.17 |
| Cn1c(=O)c2nc[nH]c2n(C)c1=O [Theophylline] | 0.0481 |
| O=C(/C=C/c1ccc(O)c(O)c1)OC[C@H]1O[C@@H](OCCc2ccc(O)c(O)c2)[C@H](O)[C@@H](O)[C@@H]1O [Calceolarioside B] | -0.0242 |
| O=C(/C=C/c1ccc(O)c(O)c1)O[C@H](C(=O)O)[C@H](OC(=O)/C=C/c1ccc(O)c(O)c1)C(=O)O [Chicoric Acid] | 0.0111 |
| O=C(/C=C/c1ccc(O)c(O)c1)OC1(C(=O)O)C[C@@H](O)C(O)[C@H](O)C1 (some centres undefined) [1-Caffeoylquinic Acid] | -0.0477 |
| COc1cc2ccc(=O)oc2c(O)c1O [Fraxetin] | 0.113 |
| C=C(C)[C@H](CC=C(C)C)Cc1c(O)cc(OC)c2c1O[C@H](c1ccc(O)cc1O)CC2=O [Kurarinone] | 0.0108 |
| NCCCC(=O)O [γ-Aminobutyric Acid] | -0.0944 |
| OCC1=C[C@@H](O)[C@@H]2C=CO[C@@H](O[C@@H]3O[C@H](CO)[C@@H](O)[C@H](O)[C@H]3O)[C@H]12 [Aucubin] | 0.0297 |
| CC(C)=CC(O)C/C(C)=C/COc1c2ccoc2cc2oc(=O)ccc12 (centres undefined) [Notopterol] | 0.0643 |
| O=C(O)/C=C/c1ccccc1 [Cinnamic Acid] | -0.0918 |
| C[N+](C)(C)CC(=O)O [Betaine] | -0.243 |
| Oc1ccc2c(c1)OCO2 [Sesamol] | 0.111 |
| COc1cc2ccc(=O)oc2c(O[C@@H]2O[C@H](CO)[C@@H](O)[C@H](O)[C@H]2O)c1O [Fraxin;Fraxoside; Paviin] | 0.0655 |
| COc1c2c(cc3oc(CO)cc(=O)c13)O[C@H](C(C)(C)O)C2 [Cimifugin] | 0.0139 |
| O=C(O)C1=C[C@@H](O)[C@@H](O)[C@H](O)C1 [Shikimic Acid] | 0.128 |
| C/C1=C\CC[C@]23O[C@H]2[C@@H](OC3=O)c2c(C)coc2C1 [Linderane] | -0.0245 |
| COc1ccc(-c2cc(=O)c3c(O)cc(O[C@@H]4O[C@H](CO[C@@H]5O[C@@H](C)[C@H](O)[C@@H](O)[C@H]5O)[C@@H](O)[C@H](O)[C@H]4O)cc3o2)cc1 [Linarin] | -0.0758 |
| C/C1=C/CC[C@H](C)C(=O)C[C@@H](C(C)C)C(=O)C1 [Curdione] | -0.0258 |
